In PubChem BioAssay AID743279 (National Center for Advancing Translational Sciences (NCATS), 2014):
The campaign covered roughly 360,000 compounds. About 17,000 (4.7%) were called active. Inconclusive results (about 5%) are left out. Rule as the data show it: active = activity change below about -50%; inconclusive = mostly about -30% to -49%; inactive = weaker than that. The sample as a whole holds a higher share of actives than the screen did.

assay: qHTS for Inhibitors of Inflammasome Signaling: IL-1-beta AlphaLISA Primary Screen; details: THP-1 LPS/ATP IL-1B secretion, 16 h; at 57.5 µM, active compounds read low
Outline: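 THP-1 cells pretreated 1 hr with compounds (up to 57.5 uM final), then stimulated with LPS (250 ng/mL final) plus ATP (1.25 mM final); secreted IL-1B measured by AlphaLISA after 16 hr, decreased signal indicating inhibition.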
% is scaled to controls: 0 for no effect and ±100 for the full control effect.

Activity change, inactive:
CCc1noc(C)c1C(=O)OCC(=O)c1ccc(NC(=O)CC(C)C)cc1 1.82%
O=C(C(Cc1ccccc1)n1cccc1)N1CCN(C2CCCCC2)CC1 (centres undefined) 8.33%
CC(C)CCNC(=O)c1cccnc1Sc1ccccc1 -7.52%
COc1ccc(-c2ccc(CN3C(CC(C)C)C(=O)N(Cc4cn(CC5CCCCC5)nn4)CCS3(=O)=O)cc2)cc1 (centres undefined) 18.2%
CCc1cccc(C)c1NC(=O)COC(=O)CNC(=O)c1cccs1 16.5%
CCOc1ccc(C(C)=O)cc1COC(=O)CNC(=O)c1cccs1 -9.33%
Cc1ccc(S(=O)(=O)N2CCN(C(=O)c3ccc(-n4cncn4)c([N+](=O)[O-])c3)CC2)cc1 -5.16%
CCN(C(=O)CSc1nnc2ccccn12)C1CCS(=O)(=O)C1 (centres undefined) -2.9%
COc1cc(CN2CCC(n3nccc3NC(=O)CCCc3ccccc3)CC2)ccc1O 0%
O=C(NN=CC=Cc1ccccc1)C(O)C(O)C(=O)NN=CC=Cc1ccccc1 (centres undefined) -17.2%
O=c1[nH]c(=S)[nH]c(O)c1/C=C1\C=Nc2ccccc21 -3.38%
COc1cc(NC(=O)c2[nH]cnc2C(N)=O)cc(C(=O)Nc2cccc(C(F)(F)F)c2)c1 -16%
CCn1cc(CN2CCC(n3nccc3NC(=O)CCCc3ccccc3)CC2)c(C)n1 40%
O=C(COC(=O)c1ccc(O)cc1O)NC(=O)c1ccccc1 13.5%
CCn1c2ccccc2c2cc(NC(=O)C/C(C)=N/NC(=O)c3ccccc3N)ccc21 25.4%
CCN(CC)CC1(O)CCN(C(=O)c2ccc(Cl)c(Cl)c2)CC1 12.6%
COCc1ccc(C(=O)NC2CC(C)(C)Cc3c2cnn3-c2ccc(C)cc2)o1 (centres undefined) -2.96%
Cc1ccc(S(=O)(=O)N2CCOCC2)cc1C(=O)Nc1ccccc1N1CCCC1 -1.43%
CC(C)(C)NC(=O)C(CCc1ccccc1)n1c(=O)c(-c2ccccc2)nc2ccccc21 (centres undefined) 0%
CC1CCN(S(=O)(=O)c2ccc3c(c2)n(C)c(=O)n3C)CC1 -8.4%
O=C(Cn1cc(C(=O)C2CC2)c2ccccc21)Nc1ccccc1Cl -2.81%
OCCCNc1nccc(-c2cc(Nc3cccc(Cl)c3)ncn2)n1 -1.28%
O=C(NOCc1ccccc1)c1cccc([N+](=O)[O-])c1 -14.2%
CNc1nc(=O)n(C2CCCO2)cc1C (centres undefined) -1.08%
Cn1c(SCC(=O)c2ccccc2)ncc(C(=O)Nc2ccc(F)cc2)c1=O -2.98%
OCC1(CCOc2ccccc2)CCN(Cc2cn[nH]c2-c2ccccc2)CC1 -2.13%
CC1CCC2(CC1)NC(=O)N(CC(=O)NCc1ccco1)C2=O (centres undefined) 5.54%
O=C1OC(OC(=O)c2ccccc2Br)C(N2CCOCC2)=C1Cl (centres undefined) -12.8%
CN1CCN(c2ccc3c(c2)OC[C@H](Cc2ccccc2)NS3(=O)=O)CC1 2.92%
CCCCC[C@H](C)N1C[C@@H](COCc2ccccc2)Oc2cc(N3CCC[C@@H]3CO)ccc2S1(=O)=O 0.594%
CCn1cc(C(=O)NC2CCCCCC2)c(=O)c2cc(S(=O)(=O)N3CCCCC3)ccc21 -14.9%
O=[N+]([O-])c1ccc(N2CCN(c3ccc(F)cc3)CC2)cn1 -1.6%
Cc1ccc(CN2CCN(Cc3cn(C)nc3-c3ccccc3)CC2CCO)o1 (centres undefined) 40.4%
CC(=O)c1cccc(-c2cnc3c(NC=O)cc(-c4cccc(C(=O)N(C)C)c4)cn23)c1 107%
Cn1nc(C(=O)OCC(=O)N(Cc2ccccc2)C(C)(C)C)c2ccccc2c1=O 10.9%
COCCN(CCOC)S(=O)(=O)c1ccc(/C(O)=C(\C#N)c2nc3ccccc3[nH]2)cc1 -11.3%
Cc1ccc2sc(N(CCN(C)C)C(=O)/C=C/c3cccs3)nc2c1C 6.57%
COc1ccc(N)cc1NC(=O)CN1CCOCC1 3.53%
CC1CN(C(=O)c2cccc(NS(=O)(=O)c3ccc(Br)cc3)c2)CC(C)O1 (centres undefined) 53%
CCOc1cc(-c2nc3cc(C)ccn3c2NCC2CCCO2)ccc1O (centres undefined) 2.58%
O=C(/C=C/[C@H]1O[C@@H](n2cnc3c(NC(=O)c4ccccc4)ncnc32)[C@H](O)[C@@H]1O)NCc1ccccc1 1.22%
O=S1(=O)CC(N2CCN(CCO)CC2)CN1Cc1cn(Cc2cccc(Cl)c2)nn1 (centres undefined) 13.7%
N#Cc1ccc(OCc2nnc(-c3ccc([N+](=O)[O-])cc3)o2)cc1 -1.57%
CC1CCCC(NC(=O)COC(=O)c2ccccc2C(=O)N(C)C2CCCCC2)C1C (centres undefined) -16.9%
COc1ccc(OCC(O)CNC(=O)Nc2ccc(Cl)cc2)cc1 (centres undefined) 5.19%
COCCCNCC(=O)Nc1sc(C)c(C)c1C(=O)OC 0.516%
CCC(=O)N(Cc1cc2ccccc2[nH]c1=O)c1ccc(OC)cc1 -28.7%
CCCCCc1ccc(-c2cn(Cc3ccc4ccccc4c3)nn2)cc1 -1.04%
Cc1ccc(NC(=O)c2cc(-c3ccccc3O)n[nH]2)cc1C -6.84%
CC1Cc2[nH][nH]c(=O)c2C(C2CC2)O1 (centres undefined) -5%
CCOC(=O)[C@]12CCC=C1N(Cc1ccccc1)C(=O)[C@H](CC(=O)N1CCCC1)C2 48.2%
COc1ccc(NC2CCCN(C(=O)c3ccccc3-c3ncc[nH]3)C2)cc1 (centres undefined) 20.4%
COc1cc(C(=O)OCC(=O)N(CC(C)C)C2CCS(=O)(=O)C2)ccc1OCC(C)C (centres undefined) -19.9%
CCCS(=O)(=O)C(=C1Nc2ccccc2N1)S(=O)(=O)CCC 3.44%
O=C(Nc1ccc(Sc2ccc(Br)cc2)cc1)c1ccco1 -22.6%
CC(C)(C)NC(=O)Cn1c(SCC(=O)Nc2nccs2)nc2ccccc21 -11.3%
COc1cccc(-n2nc(C(=O)N3CCN(Cc4ccccc4)CC3)c3ccccc3c2=O)c1 -16.4%
CCN(c1ccccc1)S(=O)(=O)c1cc(C(=O)NCc2ccccn2)ccc1C -10.4%
CN(CCc1ccccc1)C(=O)c1cccc(NC(=O)Cc2cccc(NC(=O)C3CCCN(C(=O)CCc4ccccc4)C3)c2)c1 (centres undefined) -21.4%
Cc1cccc(-n2cc(CN3CCN(C(=O)c4ncn[nH]4)CC3)c(-c3cccc(F)c3)n2)c1 0.119%
CCOc1ccccc1NC(=O)Cn1ncc2ccc([N+](=O)[O-])cc21 10.8%
CCc1nc(C)cn1S(=O)(=O)c1cc(OC)c(C)cc1C 30.3%

Activity change, active:
COc1ccc(OC)c(Nc2nc(-c3ccc(O)c(O)c3)cs2)c1 -70%
Cc1ccc(-c2ccnc3nc(Sc4ncc(C(F)(F)F)cc4Cl)nn23)cc1 -65.2%
CN(Cc1ccccc1F)C(=O)C(Cc1ccccc1)NC(=O)c1ccccc1 (centres undefined) -84.2%
COc1cc(SC#N)ccc1N=Cc1c(C)[nH]n(-c2ccc(C)cc2)c1=O -83.8%
COc1cc(CNC2CCCCC2)c(Br)cc1OC1CCCC1 -64.3%
COc1ccc(-c2nc3cc(C)ccn3c2NC2CCCCC2)cc1SC1CCCCC1 -85%
C#CCOCCOCCOCCNc1nc(N2CCN(C(=O)CCCCCCCCCCNC(=O)[C@H]([C@@H](C)CC)n3cc(CCCCN=C(N)N)nn3)CC2)nc(N2CCN(C(=O)CCCCCCCCCCNC(=O)[C@H](CO)n3cc(CCCSC)nn3)CC2)n1 -111%
Cc1cccc(NC(=O)c2nc(S(=O)(=O)Cc3ccccc3)ncc2Cl)c1 -103%
C/C(CC1CC(C)(C)OC1=O)=N/Nc1nc(-c2ccccc2)cs1 (centres undefined) -54.9%
COc1ccc(N2CCC(CNC(=S)Nc3c(C)cccc3C)C2)cc1 (centres undefined) -82.6%
Cc1ccnc(-n2sc3ccccc3c2=O)n1 -95.9%
CC(C)C[C@H]1CN([C@@H](CC(C)C)CN2CCC[C@@H]2CN2C(=O)C(=O)NC[C@@H]2Cc2ccccc2)C(=O)C(=O)N1CCc1ccccc1 -63.4%
C=CC[n+]1c(-c2ccc(C)cc2)csc1NNC(=O)Nc1ccccc1 -79.2%
O=C(Nc1cccc(F)c1)NC1CCCCCCC1 -92.1%
COc1ccc2c(c1)C(=O)Nc1cc(Cl)ccc1N2 -52.1%
Cc1cc2c(cc1C)N(Cc1ccccc1)C1=NCCCN12 -58.1%
COc1ccc(-c2cc(C(F)(F)F)nc(S(C)(=O)=O)n2)cc1OC -105%
